{"source": "PubChem BioAssay AID624305", "about": "(National Center for Advancing Translational Sciences (NCATS), 2012)", "note": "Inconclusive results are not listed. Activity calls are given as the source filed them. Calls come from the whole dose curve; as a rule, active = well fitted activation curve with a large enough effect; inconclusive = small, poorly fitted or top-dose-only effect; inactive = no such curve, though single readings can be large or run the other way. Potency is the fitted concentration of half-maximal effect."}
{"assay": "qHTS assay for re-activators of p53 using a Luc reporter: Hit Validation; note: nearly all actives have a fitted effect of over 75% in size; for activation: 0% is about no effect", "details": "p53-responsive luciferase reporter cells, luminescence, H1299 line expressing heat-sensitive Ala138Val p53; series mostly up to 46.1 µM; activation: at the top concentration", "in_short": "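Hit confirmation with a 1:5 dilution series, at 37 deg C for 24 hrs, in H1299 cells co-expressing temperature-sensitive p53-A138V and p53-responsive luciferase. Nocodazole served as control; luminescence read after 10 min with detection reagent.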"}
{"molecule": "Cc1ccc(CNc2cc(C(=O)O)ccc2Cl)s1", "activation": "-12.5% (inactive)"}
{"molecule": "Cc1ccc2nc(SCn3nnc4ccccc4c3=O)[nH]c2c1", "Potency": "1300 nM (active)"}
{"molecule": "CCOC(=O)C1CCN(S(=O)(=O)Cc2ccccc2)C1=O", "note": "(centres undefined)", "activation": "0.521% (inactive)"}
{"molecule": "COc1ccc(/C=N/Nc2nncc3ccccc23)cc1", "Potency": "73.1 nM (active)"}
